Assay results: PubChem BioAssay (EPA / NIEHS)
Where “and” joins values, the source holds several entries; their conditions need not be identical. Equal values may be shown once. Results filed as inconclusive are left out. More than one record can exist for a structure, and the calls need not agree. Calls of active or inactive are those of the source. Rule for the calls, unless noted: active = hit-call score of the fitted dose curve at least 0.9, where 1 is the maximum; inconclusive = response in the unintended direction; inactive = score below 0.9.

Columns and labels:
[1] = biological target: Nuclear receptor subfamily 1 group I member 3 (Homo sapiens) (UniProt Q14994); assay: ATG_CAR_TRANS: Attagene TRANS-FACTORIAL HepG2 Assay for human Constitutive Androstane Receptor (CAR) (AID 2282969); conditions: HepG2 Attagene TRANS-FACTORIAL CAR reporter;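 note: activators raise reporter mRNA above DMSO so AC50 marks induction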
Chain of Nuclear receptor subfamily 1 group I member 3 (Homo sapiens) (Q14994 whole entry, looked up, the tested form may be a part): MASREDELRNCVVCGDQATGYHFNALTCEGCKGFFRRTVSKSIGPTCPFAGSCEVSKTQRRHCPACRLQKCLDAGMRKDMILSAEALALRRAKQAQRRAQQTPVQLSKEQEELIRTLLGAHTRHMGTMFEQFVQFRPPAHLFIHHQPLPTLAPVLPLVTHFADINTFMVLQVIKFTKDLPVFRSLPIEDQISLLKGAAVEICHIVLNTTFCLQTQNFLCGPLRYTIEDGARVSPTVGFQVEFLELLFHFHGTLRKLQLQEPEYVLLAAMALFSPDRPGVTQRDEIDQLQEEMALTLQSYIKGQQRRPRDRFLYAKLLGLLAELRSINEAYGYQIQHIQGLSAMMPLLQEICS
In short: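 Steps: transient transfection of HepG2 with multiple GAL4-UAS reporter units; 24 h compound incubation; RNA isolation, RT-PCR, 6-FAM primer extension, HpaI digest; capillary electrophoresis. Gain-of-signal relative to DMSO negative control.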

[2] = biological target: Estrogen receptor (Homo sapiens) (UniProt P03372); assay: ATG_ERa_TRANS: Attagene TRANS-FACTORIAL HepG2 Assay for human Estrogen Receptor alpha (ERa) (AID 2282970); conditions: HepG2 Attagene TRANS ERa GAL4 reporter, mRNA
Chain of Estrogen receptor (Homo sapiens) (P03372 whole entry, looked up, the tested form may be a part): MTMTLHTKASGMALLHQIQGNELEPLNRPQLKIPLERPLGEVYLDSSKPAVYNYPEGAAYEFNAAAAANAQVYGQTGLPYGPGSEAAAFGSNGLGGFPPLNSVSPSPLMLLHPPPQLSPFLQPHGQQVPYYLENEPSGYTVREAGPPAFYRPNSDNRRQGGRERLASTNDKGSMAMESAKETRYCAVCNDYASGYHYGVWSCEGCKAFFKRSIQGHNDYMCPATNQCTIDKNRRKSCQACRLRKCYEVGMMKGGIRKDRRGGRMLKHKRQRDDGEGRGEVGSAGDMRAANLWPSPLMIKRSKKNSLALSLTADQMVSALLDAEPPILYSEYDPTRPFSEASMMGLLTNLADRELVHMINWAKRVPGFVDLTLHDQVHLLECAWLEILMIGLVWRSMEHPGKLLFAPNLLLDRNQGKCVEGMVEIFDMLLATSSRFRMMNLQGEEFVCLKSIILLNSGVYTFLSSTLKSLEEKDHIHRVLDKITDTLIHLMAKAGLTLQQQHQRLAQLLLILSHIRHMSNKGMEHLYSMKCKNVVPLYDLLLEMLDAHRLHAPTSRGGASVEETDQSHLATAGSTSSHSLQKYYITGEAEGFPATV
In short: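 Liver-derived HepG2 cells expressing chimeric nuclear receptor-Gal4 proteins from transient transfection were exposed for 24 hours. Gain of reporter mRNA signal versus DMSO, read by capillary electrophoresis of FAM-labelled PCR products, was recorded.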

[3] = biological target: Steroid hormone receptor ERR1 (Homo sapiens) (UniProt P11474); assay: ATG_ERRa_TRANS: Attagene TRANS-FACTORIAL HepG2 Assay for human Estrogen-Related Receptor alpha (ERRa) (AID 2282971); conditions: HepG2 Attagene TRANS reporter, ERRa transactivation
Chain of Steroid hormone receptor ERR1 (Homo sapiens) (P11474 whole entry, looked up, the tested form may be a part): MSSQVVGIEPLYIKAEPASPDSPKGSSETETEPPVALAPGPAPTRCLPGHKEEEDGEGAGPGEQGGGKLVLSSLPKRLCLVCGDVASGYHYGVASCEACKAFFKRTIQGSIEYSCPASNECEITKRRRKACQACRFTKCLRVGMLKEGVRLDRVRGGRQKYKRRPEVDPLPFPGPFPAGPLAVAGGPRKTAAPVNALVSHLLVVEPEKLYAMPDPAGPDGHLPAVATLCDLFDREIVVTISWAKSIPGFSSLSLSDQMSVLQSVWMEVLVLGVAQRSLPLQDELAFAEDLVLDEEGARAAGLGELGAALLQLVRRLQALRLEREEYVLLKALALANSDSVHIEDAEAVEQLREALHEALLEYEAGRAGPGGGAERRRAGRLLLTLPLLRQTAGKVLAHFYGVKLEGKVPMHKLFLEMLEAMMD
In short: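 Reporter transcript induction was quantified by RT-PCR and capillary electrophoresis of FAM-labelled, HpaI-cut products after 24 h treatment of HepG2 cells carrying transiently transfected GAL4-UAS reporter units and an exogenous ERRa-Gal4 fusion; activity scored as increase over DMSO.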

[4] = biological target: X-box-binding protein 1 (Homo sapiens) (UniProt P17861); assay: ATG_Xbp1_CIS: Attagene CIS-FACTORIAL HepG2 Assay for human X-box Binding Protein 1 (XBP1) (AID 2282972; active = hit-call score of the fitted dose curve at least 0.9, where 1 is the maximum; inactive = score below 0.9); conditions: HepG2 XBP1 cis-element reporter, Attagene multiplex; actives raise or lower the signal
Chain of X-box-binding protein 1 (Homo sapiens) (P17861 whole entry, looked up): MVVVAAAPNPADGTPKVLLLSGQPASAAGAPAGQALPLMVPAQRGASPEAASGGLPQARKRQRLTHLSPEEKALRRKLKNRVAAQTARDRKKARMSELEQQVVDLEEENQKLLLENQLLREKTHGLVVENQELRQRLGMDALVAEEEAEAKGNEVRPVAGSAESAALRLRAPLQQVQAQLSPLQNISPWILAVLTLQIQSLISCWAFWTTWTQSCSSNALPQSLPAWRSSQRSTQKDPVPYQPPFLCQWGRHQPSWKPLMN
In short: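 Changes in reporter transcript abundance, read by RT-PCR and capillary electrophoresis, reflect endogenous transcription factor activity. Transfected HepG2 cells received compound for 24 hours; DMSO defined baseline for bidirectional analysis.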

[5] = biological target: Bile acid receptor (Homo sapiens) (UniProt Q96RI1); assay: ATG_FXR_TRANS: Attagene TRANS-FACTORIAL HepG2 Assay for Farnesoid X Receptor (FXR) (AID 2282979); conditions: HepG2 Attagene TRANS FXR-GAL4 reporter transcription;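 note: hits raise reporter mRNA above DMSO so AC50 marks FXR activation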
Chain of Bile acid receptor (Homo sapiens) (Q96RI1 whole entry, looked up, the tested form may be a part): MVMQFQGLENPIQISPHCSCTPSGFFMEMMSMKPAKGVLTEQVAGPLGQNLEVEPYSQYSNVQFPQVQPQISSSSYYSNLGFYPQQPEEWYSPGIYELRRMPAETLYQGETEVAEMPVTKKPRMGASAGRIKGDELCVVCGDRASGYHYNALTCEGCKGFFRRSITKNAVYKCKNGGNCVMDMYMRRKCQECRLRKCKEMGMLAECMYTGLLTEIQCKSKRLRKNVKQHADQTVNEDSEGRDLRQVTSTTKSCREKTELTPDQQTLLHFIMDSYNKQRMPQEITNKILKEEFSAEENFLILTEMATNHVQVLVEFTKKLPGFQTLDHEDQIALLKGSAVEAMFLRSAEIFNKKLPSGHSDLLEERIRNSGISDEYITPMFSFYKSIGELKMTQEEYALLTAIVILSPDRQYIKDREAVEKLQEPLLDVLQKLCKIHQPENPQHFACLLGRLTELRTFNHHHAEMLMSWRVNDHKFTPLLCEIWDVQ
In short: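 Transient transfection of HepG2 with multiplexed GAL4-UAS reporter units; exogenous FXR-GAL4 chimera. Dose 24 h → TriZol RNA → oligo(dT) RT → PCR, 6-FAM primer extension, HpaI cut → CE. Gain vs DMSO.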

[6] = biological target: Oxysterols receptor LXR-alpha (Homo sapiens) (UniProt Q13133); assay: ATG_LXRa_TRANS: Attagene TRANS-FACTORIAL HepG2 Assay for human Liver X Receptor alpha (LXRa) (AID 2282980); conditions: HepG2 Attagene TRANS reporter, LXRa transactivation
Chain of Oxysterols receptor LXR-alpha (Homo sapiens) (Q13133 whole entry, looked up, the tested form may be a part): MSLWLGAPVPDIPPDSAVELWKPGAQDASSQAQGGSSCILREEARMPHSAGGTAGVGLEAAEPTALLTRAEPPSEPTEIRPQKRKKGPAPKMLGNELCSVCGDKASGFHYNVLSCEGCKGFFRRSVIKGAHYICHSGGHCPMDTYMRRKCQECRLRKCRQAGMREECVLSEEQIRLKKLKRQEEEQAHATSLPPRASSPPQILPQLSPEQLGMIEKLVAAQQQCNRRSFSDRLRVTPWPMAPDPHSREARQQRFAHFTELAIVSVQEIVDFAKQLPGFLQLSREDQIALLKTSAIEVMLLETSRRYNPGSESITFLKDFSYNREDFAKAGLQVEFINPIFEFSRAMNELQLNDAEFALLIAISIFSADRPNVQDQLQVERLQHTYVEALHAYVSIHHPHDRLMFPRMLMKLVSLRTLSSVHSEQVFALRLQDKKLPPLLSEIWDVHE
In short: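 Transfect HepG2 with GAL4-UAS multiplex reporter constructs (TRANS format, chimeric receptor-GAL4); treat 24 h; extract RNA, reverse-transcribe, PCR-amplify, FAM-label, HpaI-digest; resolve fragments by capillary electrophoresis. Upward response vs DMSO.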

[7] = ATG_M_19_TRANS: Attagene TRANS-FACTORIAL HepG2 Assay for M19 Transcription Factor (Internal Marker) (AID 2282974); conditions: HepG2 Attagene TRANS-FACTORIAL M19 internal marker reporter
In short: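 HepG2 cells transiently transfected with multiple GAL4-UAS reporter transcription units were exposed to chemicals for 24 h. Reporter mRNA was read by RT-PCR, 6-FAM primer extension, HpaI digestion and capillary electrophoresis; gain of signal fitted relative to DMSO.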

[8] = biological target: Estrogen-related receptor gamma (Homo sapiens) (UniProt P62508); assay: ATG_ERRg_TRANS: Attagene TRANS-FACTORIAL HepG2 Assay for human Estrogen-Related Receptor gamma (ERRg) (AID 2282977); conditions: HepG2 Attagene TRANS reporter, ERRg transactivation;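 note: hits increase reporter signal over DMSO so potencies reflect activators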
Chain of Estrogen-related receptor gamma (Homo sapiens) (P62508 whole entry, looked up, the tested form may be a part): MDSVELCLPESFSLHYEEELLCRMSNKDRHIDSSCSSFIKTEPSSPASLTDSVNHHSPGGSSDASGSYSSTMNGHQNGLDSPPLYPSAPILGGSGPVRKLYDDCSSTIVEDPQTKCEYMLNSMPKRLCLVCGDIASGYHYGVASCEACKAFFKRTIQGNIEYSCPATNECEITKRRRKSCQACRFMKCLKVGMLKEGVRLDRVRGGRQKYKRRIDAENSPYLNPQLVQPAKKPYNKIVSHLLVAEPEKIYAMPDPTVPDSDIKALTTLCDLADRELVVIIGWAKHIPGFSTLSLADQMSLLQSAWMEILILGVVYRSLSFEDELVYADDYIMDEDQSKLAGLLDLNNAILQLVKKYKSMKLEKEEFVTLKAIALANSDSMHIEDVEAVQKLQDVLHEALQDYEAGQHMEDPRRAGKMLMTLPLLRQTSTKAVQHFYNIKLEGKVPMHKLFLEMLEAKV
In short: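 Induction of reporter transcripts through a chimeric NR-Gal4 protein is quantified in transfected human HepG2 liver cells after 24 h chemical exposure, using RT-PCR with capillary electrophoresis detection and DMSO as baseline.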

[9] = ATG_GAL4_TRANS: Attagene TRANS-FACTORIAL HepG2 Assay for GAL4 (Internal Marker) (AID 2282976); conditions: HepG2 Attagene TRANS GAL4 internal marker reporter
In short: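 First, HepG2 cells were transfected with reporter units under GAL4-UAS control. Next, they were treated with chemical for 24 h. Finally, RNA was reverse-transcribed, PCR-amplified, FAM-labelled and resolved by capillary electrophoresis, with induction scored against DMSO.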

[10] = biological target: Glucocorticoid receptor (Homo sapiens) (UniProt P04150); assay: ATG_GR_TRANS: Attagene TRANS-FACTORIAL HepG2 Assay for human Glucocorticoid Receptor (GR) (AID 2282978); conditions: HepG2 Attagene TRANS GR reporter, mRNA transcription;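 note: activators score as hits since higher reporter transcript over DMSO is fitted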
Chain of Glucocorticoid receptor (Homo sapiens) (P04150 whole entry, looked up, the tested form may be a part): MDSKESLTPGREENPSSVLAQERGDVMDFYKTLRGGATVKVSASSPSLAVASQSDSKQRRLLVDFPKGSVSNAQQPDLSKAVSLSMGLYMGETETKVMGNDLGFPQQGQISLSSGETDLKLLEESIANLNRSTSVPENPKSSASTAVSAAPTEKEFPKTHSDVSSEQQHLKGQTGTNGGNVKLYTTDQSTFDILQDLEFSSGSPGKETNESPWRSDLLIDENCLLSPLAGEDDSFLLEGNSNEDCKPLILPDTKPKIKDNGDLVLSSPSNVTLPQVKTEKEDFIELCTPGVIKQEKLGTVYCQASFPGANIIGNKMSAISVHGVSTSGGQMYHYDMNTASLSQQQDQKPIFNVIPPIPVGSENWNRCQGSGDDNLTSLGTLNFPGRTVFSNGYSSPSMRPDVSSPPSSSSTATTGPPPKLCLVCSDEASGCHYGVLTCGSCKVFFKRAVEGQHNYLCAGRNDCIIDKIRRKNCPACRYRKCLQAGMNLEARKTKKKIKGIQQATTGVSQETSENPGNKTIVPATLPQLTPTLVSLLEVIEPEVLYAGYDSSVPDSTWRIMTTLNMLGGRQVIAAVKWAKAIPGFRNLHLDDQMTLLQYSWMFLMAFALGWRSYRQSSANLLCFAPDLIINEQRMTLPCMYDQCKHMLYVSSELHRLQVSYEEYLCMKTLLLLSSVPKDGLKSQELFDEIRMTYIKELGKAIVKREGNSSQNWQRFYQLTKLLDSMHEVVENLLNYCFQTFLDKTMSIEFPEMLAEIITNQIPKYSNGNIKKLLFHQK
In short: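 HepG2 cells transiently transfected with multiplexed reporter units in which chimeric NR-GAL4 proteins drive GAL4-UAS reporters; 24 h compound exposure. Reporter mRNA measured by RT-PCR, 6-FAM labelling, HpaI digestion and capillary electrophoresis; gain-of-signal fitted versus DMSO.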

SMILES	outcome [1]	AC50 [2]	outcome [3]	outcome [4]	outcome [5]	outcome [6]	outcome [2]	outcome [7]	outcome [8]	outcome [9]	outcome [10]	AC50 [4]	AC50 [5]
CCCCCCc1ccc(N)cc1	inactive	11.6 µM (active)	inactive	inactive	inactive	inactive							
CC(C)(O)C(=O)c1ccccc1	inactive		inactive	inactive	inactive		inactive	inactive	inactive				
C=Cc1ccc(O)c(OC)c1	inactive			inactive	inactive	inactive	inactive	inactive		inactive			
CCN(CCC#N)c1ccccc1	inactive			inactive	inactive	inactive	inactive	inactive		inactive			
Cc1cccc2c1ccc1ccccc12	inactive	11.2 µM (active)	inactive	inactive				inactive			inactive		
CCOC(C)=O	inactive			inactive		inactive	inactive	inactive		inactive	inactive		
CCCCCCCCCCCCCCCCCC[N+](C)(C)Cc1ccccc1	inactive		inactive	inactive	inactive	inactive	inactive		inactive	inactive	inactive		
Cc1ccccc1C(OCCN(C)C)c1ccccc1 (configuration not stated)	inactive		inactive		inactive	inactive	inactive			inactive			
FC(OC(F)(F)C(F)(F)C(F)(F)F)C(F)(F)F (configuration not stated)	inactive		inactive		inactive	inactive	inactive	inactive	inactive	inactive	inactive		
O=C1OC(=O)c2cc(-c3ccc4c(c3)C(=O)OC4=O)ccc21	inactive			inactive	inactive		inactive	inactive		inactive			
c1cc2cccc3c4cccc5cccc(c(c1)c23)c54	inactive		inactive	inactive	inactive		inactive		inactive				
O=S(=O)(O)C(F)(F)C(F)(F)C(F)(F)C(F)(F)C(F)(F)C(F)(F)C(F)(F)C(F)(F)C(F)(F)C(F)(F)F	inactive		inactive	inactive	inactive	inactive	inactive	inactive	inactive	inactive	inactive		
CC1=CC(=O)c2ccccc2C1=O	inactive		inactive	inactive		inactive	inactive	inactive	inactive				
Cc1ccc2ccc3ccc(C)cc3c2c1	inactive	7.58 µM (active)		inactive	inactive			inactive	inactive		inactive		
COc1cccc(O)c1	inactive			inactive		inactive	inactive	inactive		inactive			
CCN(CC)CC	inactive			inactive	inactive	inactive	inactive	inactive		inactive	inactive		
O=C(O)C(F)(F)OC(F)(F)C(F)(F)OC(F)(F)C(F)(F)OC(F)(F)C(F)(F)C(F)(F)C(F)(F)F	inactive	26 µM (active)	inactive		inactive	inactive	inactive	inactive	inactive	inactive		41.2 µM (active) and 25.4 µM (active)	27 µM (active)
C=CC(C)(CCC=C(C)C)OC(C)=O (configuration not stated)	inactive			inactive	inactive	inactive	inactive	inactive		inactive	inactive		
Cc1cncc(C)c1	inactive		inactive	inactive			inactive	inactive	inactive				
CCOC(OCC)C(=O)c1ccccc1	inactive	32.2 µM (active)	inactive	inactive	inactive	inactive		inactive	inactive	inactive	inactive		
O=C(O)c1cccc(C(=O)O)n1	inactive		inactive	inactive	inactive		inactive		inactive	inactive	inactive		
CCO[Si](CCC1CCC2OC2C1)(OCC)OCC (configuration not stated)	inactive			inactive	inactive	inactive	inactive	inactive	inactive	inactive	inactive		
FC(F)(F)C(F)(F)C(F)(F)Br	inactive			inactive	inactive	inactive	inactive	inactive		inactive	inactive		
Cc1ccc(C(=O)c2ccccc2)cc1	inactive	27.8 µM (active)		inactive	inactive			inactive		inactive			
CCCCCCCCCCCC[N+](C)(C)CCCCCCCCCCCC	inactive		inactive				inactive		inactive		inactive		

SMILES	outcome [1]	AC50 [2]	outcome [3]	outcome [4]	outcome [5]	outcome [6]	outcome [2]	outcome [7]	outcome [8]	outcome [9]	outcome [10]	AC50 [4]	AC50 [5]
CC(C)CCOCCC(C)C	inactive		inactive	inactive	inactive		inactive			inactive	inactive		
O=C(Nc1cccc([N+](=O)[O-])c1)c1cc2ccccc2cc1O	inactive		inactive	inactive	inactive	inactive	inactive	inactive	inactive				
Nc1ccc(O)c(C(=O)O)c1	inactive	44.6 µM (active)	inactive	inactive	inactive	inactive		inactive			inactive		
C=CC(=C)CC/C=C(\C)CCC=C(C)C	inactive		inactive	inactive	inactive	inactive	inactive	inactive	inactive	inactive			
C/C=C/C(=O)C1=C(C)CCCC1(C)C	inactive		inactive		inactive	inactive	inactive		inactive	inactive	inactive		
CN(CCO)S(=O)(=O)C(F)(F)C(F)(F)C(F)(F)C(F)(F)C(F)(F)C(F)(F)C(F)(F)C(F)(F)F	inactive		inactive	inactive		inactive	inactive	inactive	inactive	inactive			
C[N+](C)(CCCNS(=O)(=O)CCC(F)(F)C(F)(F)C(F)(F)C(F)(F)C(F)(F)C(F)(F)F)CC(=O)[O-]	inactive	0.0373 µM (active)	inactive		inactive	inactive			inactive		inactive		
O=C1c2ccccc2C(=O)c2c(O)c(O)cc(O)c21	inactive	4.9 µM (active)	inactive	inactive	inactive	inactive		inactive	inactive	inactive	inactive		
CCCCCCCCCCCCCCCC(=O)OC	inactive			inactive			inactive	inactive		inactive			
CC(C)(C)C1CCCCC1O (configuration not stated)	inactive			inactive	inactive		inactive	inactive		inactive	inactive		
C=CC(=O)OCCC(F)(F)C(F)(F)C(F)(F)C(F)(F)C(F)(F)C(F)(F)C(F)(F)C(F)(F)F	inactive	11 µM (active)	inactive	inactive	inactive	inactive		inactive					
O=c1cc(-c2ccccc2)oc2ccc3ccccc3c12	inactive	2.05 µM (active)		inactive		inactive	inactive	inactive	inactive				
FC(F)(F)C(F)(F)C(F)(F)C(F)(F)I			inactive	inactive	inactive		inactive	inactive					
c1ccc(CNc2ncnc3c2ncn3C2CCCCO2)cc1 (configuration not stated)	inactive			inactive	inactive	inactive					inactive		
CC1CNCC(C)O1 (configuration not stated)	inactive			inactive	inactive	inactive				inactive			
CC1CCC(C(=O)O)CC1 (configuration not stated)			inactive	inactive	inactive	inactive	inactive	inactive	inactive		inactive		
Cc1ccc(C)c(S(=O)(=O)O)c1	inactive			inactive		inactive				inactive			
O=C(F)C(F)(F)C(F)(F)C(F)(F)C(F)F			inactive	inactive	inactive	inactive	inactive	inactive		inactive	inactive		
O=CC(F)(F)C(F)(F)C(F)(F)C(F)F			inactive		inactive	inactive	inactive		inactive	inactive	inactive		
CC(C)(C)c1ccc(O)c(O)c1	inactive			inactive	inactive	inactive		inactive		inactive			
O=C(O)CN(CCCN(CC(=O)O)CC(=O)O)CC(=O)O	inactive			inactive	inactive	inactive				inactive			
FC1(F)C=CC(F)(F)C1(F)F			inactive	inactive	inactive	inactive	inactive	inactive	inactive		inactive		
c1cc[nH]c1			inactive	inactive			inactive			inactive	inactive		
CCCCCC(C)OC(=O)COc1ccc(Cl)c2cccnc12 (configuration not stated)	inactive			inactive	inactive					inactive	inactive		
